Source: PubChem BioAssay AID651599 (National Center for Advancing Translational Sciences (NCATS), 2012)
Records with an inconclusive call do not appear. Where a call stands in place of a potency, no number is given. Calls of active or inactive are those of the source. Calls follow the shape of the dose curve; as a rule, active = well fitted inhibition curve with a large enough effect; inconclusive = small, poorly fitted or top-dose-only effect; inactive = no such curve, though single readings can be large or run the other way.

target: Tumor susceptibility gene 101 protein (Homo sapiens) (UniProt Q99816); test: qHTS Assay for Iinhibitors of HIV-1 Budding by Blocking the Interaction of PTAP/TSG101: Hit Validation in TR assay; conditions: Tsg101 binding domain + Texas Red-labeled PTAP peptide, fluorescence polarization, 20 min; series mostly up to 57.5 µM
Procedure, shortened: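 Fluorescence polarization: Tsg101 binding domain (10 uM final) with Texas Red-labelled PTAP peptide (50 nM final) in HEPES pH 7.5, 0.15 M NaCl, Tween 20, EDTA, TCEP; 20 min binding at room temperature after compound addition.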
Potency is read from the fitted curve at half-maximal effect.

Chain of Tumor susceptibility gene 101 protein (Homo sapiens) (Q99816 whole entry, looked up, the tested form may be a part): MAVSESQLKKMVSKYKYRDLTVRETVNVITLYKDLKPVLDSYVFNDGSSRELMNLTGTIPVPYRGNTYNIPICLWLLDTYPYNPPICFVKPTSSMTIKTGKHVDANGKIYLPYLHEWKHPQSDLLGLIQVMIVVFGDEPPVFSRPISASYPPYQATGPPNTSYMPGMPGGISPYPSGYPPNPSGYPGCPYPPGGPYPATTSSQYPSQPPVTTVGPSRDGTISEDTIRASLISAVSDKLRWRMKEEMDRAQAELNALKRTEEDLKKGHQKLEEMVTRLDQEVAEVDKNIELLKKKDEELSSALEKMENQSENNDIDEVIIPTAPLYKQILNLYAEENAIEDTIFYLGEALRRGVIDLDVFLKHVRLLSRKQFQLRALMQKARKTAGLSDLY

Structure (SMILES) | Potency
O=C(CN1C(=O)NC(Cc2c[nH]c3ccccc23)C1=O)Nc1ccccc1C(F)(F)F (centres undefined) | inactive
O=C1c2cccc3c(O)ccc(c23)C(=O)N1Cc1ccco1 | inactive
Cc1cc(C=C2C(=O)c3ccccc3C2=O)c(C)n1-c1ccc(Cl)cc1 | inactive
COc1ccc(C(=O)c2sc3nc(C)cc(-c4cccs4)c3c2N)cc1OC | inactive
O=c1c(-c2cc3ccccc3o2)[n+]([O-])c2ccccc2n1OCc1ccccn1 | inactive
CNc1c2cccc(C)c2nc2c(C(=O)NCCN(C)C)cccc12 | inactive
COc1ccc(OC)c(/C=C2\N=C(c3ccccc3)OC2=O)c1 | inactive
CCN(CC)c1ccc2c(-c3ccc(S(=O)(=O)O)cc3S(=O)(=O)[O-])c3ccc(=[N+](CC)CC)cc-3oc2c1 | 0.13 µM (active)
Cc1ccc[n+](-c2nc([O-])sc2C=O)c1 | inactive
COc1ccc(OC)c2cc3ccccc3cc12 | inactive
O=c1ccc2cc3c4c(c2o1)CCCN4CCC3 | inactive
CN1c2ccc(C=O)c3c(C=O)ccc(c23)N(C)C1(C)C | inactive
CCCCn1c(=O)[nH]c2nc3cc(N)ccc3nc2c1=O | 11.6 µM (active)
ClCc1nc2ccccc2n1Cc1ccccc1 | inactive
Cc1cc2nc3c(=O)n(CCc4ccccc4)c(=O)[nH]c3nc2cc1N | inactive
COc1cccc(/C(O)=C/c2nc3ccc(C(=O)NCCc4ccc(Cl)cc4)cc3[nH]c2=O)c1 | inactive
CCCN1C(=O)/C(=C/C=C2\N(CC)c3ccccc3C2(C)C)SC1=S | inactive
CCOC(=O)c1ccc(NC(=O)CSc2nc(-c3cccs3)cc(C(F)(F)F)c2C#N)cc1 | inactive
CCn1cc(C=C2C(=O)c3ccccc3C2=O)c2ccccc21 | inactive
COc1ccc(OC)c2c1C(=O)c1ccccc1C2=O | inactive

Structure (SMILES) | Potency
COc1ccccc1N1C(=O)c2cccc3c(N(C)CCO)ccc(c23)C1=O | inactive
N#CC(C#N)=C1C=C2C=C(N3CCCCC3)CCC2CC1 (centres undefined) | inactive
CCN(c1ccc(N=Cc2c(O)n(Cc3ccc(OC)cc3)c(=O)c3ccccc23)cc1)C(C)C | inactive
Cc1cc(/C=C2\SC(=S)NC2=O)c(C)n1-c1ccccc1 | inactive
COc1ccc(OC)c(-c2c3cc(O)c(=O)cc-3oc3cc(O)c(O)cc23)c1 | 32.6 µM (active)
O=C(NC1CC1)c1cccc2c1C(=O)c1ccc(N3CCC(Cc4ccccc4)CC3)cc1S2(=O)=O | inactive
CCN1CC=C2C(C#N)=C(N)C(C#N)(C#N)C(CCc3ccccc3)C2C1 (centres undefined) | 11.6 µM (active)
CC1C2C(c3ccccc3)N(C)C(=O)N(C)C2N(C)C(=O)N1C (centres undefined) | inactive
Cc1ccc(CSc2nnc3c(n2)OC2(Nc4ccccc4-3)C(=O)Nc3ccc(F)cc32)cc1 (centres undefined) | inactive
Cc1n[nH]c(C)c1N1C(=O)c2cccc3c(N4CCCCCC4)ccc(c23)C1=O | inactive
Cc1ccc(C(=O)Nc2ccc(C(=O)O)cc2)cc1S(=O)(=O)NCc1ccccc1 | inactive
O=C(NCc1cccc(F)c1)c1cccc2c1C(=O)c1ccc(N3CCCC3)cc1S2(=O)=O | inactive
CN(N=Nc1ccc([N+](=O)[O-])cc1)c1ccccc1 | inactive
Nc1ccc2c3c(cccc13)-c1ccccc1-2 | inactive
O=C(NC1CCCCC1)c1cccc2c1C(=O)c1ccc(N3CCC(Cc4ccccc4)CC3)cc1S2(=O)=O | inactive
O=C(NCc1cc(C(F)(F)F)ccc1Cl)c1cccc2c1C(=O)c1ccc(N3CCC(Cc4ccccc4)CC3)cc1S2(=O)=O | inactive
COc1ccc(/C=C2/N=C(c3cccs3)OC2=O)cc1OC(C)C | inactive
O=C(N/N=C/c1ccccc1Cl)c1[nH]c2ccc(Br)cc2c1-c1ccccc1 | inactive
Nc1ccc2nc(-c3ccccc3)c(-c3ccccc3)nc2c1 | inactive
